Experimental data from the supplement of paper PMC11732987, “Enantioselective OTUD7B fragment discovery through chemoproteomics screening and high-throughput optimisation” (Communications Chemistry, 2025).

Columns and labels:
Assay in all cases: log2 ratio of Biotin-Ahx-Ub-VS probe labelling (fragment/DMSO); higher = less target engagement (more negative = stronger competition), active = hit call of the paper (q ≤ 0.05, log2 ratio ≤ -1)
Details in all cases: compound concentration: 200 uM; treatment time: 3 h
USP19 = target: T1, USP19 (UniProt O94966)
T1 sequence (whole entry): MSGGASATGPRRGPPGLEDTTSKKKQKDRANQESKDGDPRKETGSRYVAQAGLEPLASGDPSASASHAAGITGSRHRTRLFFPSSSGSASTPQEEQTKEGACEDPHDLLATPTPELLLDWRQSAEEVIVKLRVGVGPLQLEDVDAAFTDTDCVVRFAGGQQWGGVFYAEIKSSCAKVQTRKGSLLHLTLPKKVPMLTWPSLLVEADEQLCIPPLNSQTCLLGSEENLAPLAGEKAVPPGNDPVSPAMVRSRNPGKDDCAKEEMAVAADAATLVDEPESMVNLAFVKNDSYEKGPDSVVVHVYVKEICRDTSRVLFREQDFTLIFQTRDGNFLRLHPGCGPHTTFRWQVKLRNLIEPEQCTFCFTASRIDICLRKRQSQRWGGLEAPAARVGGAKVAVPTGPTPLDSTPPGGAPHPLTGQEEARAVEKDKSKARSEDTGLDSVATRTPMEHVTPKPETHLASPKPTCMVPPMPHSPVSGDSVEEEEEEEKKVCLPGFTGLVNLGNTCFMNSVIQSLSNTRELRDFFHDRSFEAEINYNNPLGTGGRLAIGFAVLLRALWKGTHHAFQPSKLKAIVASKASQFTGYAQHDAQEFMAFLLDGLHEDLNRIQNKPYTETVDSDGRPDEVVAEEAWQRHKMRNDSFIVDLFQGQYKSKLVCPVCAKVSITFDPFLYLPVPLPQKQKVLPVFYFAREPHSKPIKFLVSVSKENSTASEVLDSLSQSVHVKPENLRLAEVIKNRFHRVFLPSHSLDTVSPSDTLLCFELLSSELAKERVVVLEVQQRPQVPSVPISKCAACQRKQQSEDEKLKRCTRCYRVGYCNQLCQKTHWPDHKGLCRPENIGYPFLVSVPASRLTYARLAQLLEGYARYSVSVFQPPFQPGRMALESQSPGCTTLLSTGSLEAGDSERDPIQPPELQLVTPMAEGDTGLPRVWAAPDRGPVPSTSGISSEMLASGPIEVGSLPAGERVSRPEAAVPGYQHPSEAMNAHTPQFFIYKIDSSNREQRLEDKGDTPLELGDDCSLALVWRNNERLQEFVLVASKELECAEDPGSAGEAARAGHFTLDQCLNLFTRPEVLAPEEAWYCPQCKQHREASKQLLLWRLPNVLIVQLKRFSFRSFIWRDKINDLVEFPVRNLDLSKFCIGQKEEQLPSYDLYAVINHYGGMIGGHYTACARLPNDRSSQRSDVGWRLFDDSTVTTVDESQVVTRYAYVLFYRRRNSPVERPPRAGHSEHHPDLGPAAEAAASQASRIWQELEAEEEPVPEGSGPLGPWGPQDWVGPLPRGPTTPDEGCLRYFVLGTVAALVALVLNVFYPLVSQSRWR
Procedure, shortened: (§1)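 Labelling with Biotin-Ahx-Ub-VS (0.5 µM final, 1 h) followed a 3 h triplicate treatment of HEK293T lysate (495 µg per sample, Tris/CHAPS/IGEPAL buffer with protease inhibitors) with fragment at 200 µM or vehicle. Labelled DUBs were NeutrAvidin-enriched, digested with LysC and trypsin, and run by diaPASEF LC-MS/MS. The values, average log2 fragment/vehicle ratios by unpaired t-test, come from global-median-normalised Spectronaut label-free quantities. Proteins with ≥2 unique peptides were used.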

USP22 = target: T2, USP22 (UniProt Q9UPT9)
T2 sequence (whole entry): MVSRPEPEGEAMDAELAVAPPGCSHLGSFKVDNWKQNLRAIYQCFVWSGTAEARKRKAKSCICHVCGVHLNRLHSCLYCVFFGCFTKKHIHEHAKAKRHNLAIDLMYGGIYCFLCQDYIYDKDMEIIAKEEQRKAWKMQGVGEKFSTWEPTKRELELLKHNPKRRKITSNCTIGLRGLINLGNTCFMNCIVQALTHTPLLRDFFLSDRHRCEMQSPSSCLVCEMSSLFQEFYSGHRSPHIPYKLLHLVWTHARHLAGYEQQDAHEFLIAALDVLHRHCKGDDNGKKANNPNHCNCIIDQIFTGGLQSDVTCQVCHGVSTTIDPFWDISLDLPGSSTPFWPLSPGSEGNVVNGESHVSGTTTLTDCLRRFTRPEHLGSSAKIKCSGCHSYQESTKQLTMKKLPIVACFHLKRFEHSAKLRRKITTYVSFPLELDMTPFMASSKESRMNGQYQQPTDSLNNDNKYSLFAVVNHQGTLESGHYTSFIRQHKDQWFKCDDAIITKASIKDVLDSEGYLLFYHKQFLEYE
Procedure, shortened: as §1

USP24 = USP24 (UniProt Q9UPU5)
USP24, sequence (Q9UPU5 whole entry): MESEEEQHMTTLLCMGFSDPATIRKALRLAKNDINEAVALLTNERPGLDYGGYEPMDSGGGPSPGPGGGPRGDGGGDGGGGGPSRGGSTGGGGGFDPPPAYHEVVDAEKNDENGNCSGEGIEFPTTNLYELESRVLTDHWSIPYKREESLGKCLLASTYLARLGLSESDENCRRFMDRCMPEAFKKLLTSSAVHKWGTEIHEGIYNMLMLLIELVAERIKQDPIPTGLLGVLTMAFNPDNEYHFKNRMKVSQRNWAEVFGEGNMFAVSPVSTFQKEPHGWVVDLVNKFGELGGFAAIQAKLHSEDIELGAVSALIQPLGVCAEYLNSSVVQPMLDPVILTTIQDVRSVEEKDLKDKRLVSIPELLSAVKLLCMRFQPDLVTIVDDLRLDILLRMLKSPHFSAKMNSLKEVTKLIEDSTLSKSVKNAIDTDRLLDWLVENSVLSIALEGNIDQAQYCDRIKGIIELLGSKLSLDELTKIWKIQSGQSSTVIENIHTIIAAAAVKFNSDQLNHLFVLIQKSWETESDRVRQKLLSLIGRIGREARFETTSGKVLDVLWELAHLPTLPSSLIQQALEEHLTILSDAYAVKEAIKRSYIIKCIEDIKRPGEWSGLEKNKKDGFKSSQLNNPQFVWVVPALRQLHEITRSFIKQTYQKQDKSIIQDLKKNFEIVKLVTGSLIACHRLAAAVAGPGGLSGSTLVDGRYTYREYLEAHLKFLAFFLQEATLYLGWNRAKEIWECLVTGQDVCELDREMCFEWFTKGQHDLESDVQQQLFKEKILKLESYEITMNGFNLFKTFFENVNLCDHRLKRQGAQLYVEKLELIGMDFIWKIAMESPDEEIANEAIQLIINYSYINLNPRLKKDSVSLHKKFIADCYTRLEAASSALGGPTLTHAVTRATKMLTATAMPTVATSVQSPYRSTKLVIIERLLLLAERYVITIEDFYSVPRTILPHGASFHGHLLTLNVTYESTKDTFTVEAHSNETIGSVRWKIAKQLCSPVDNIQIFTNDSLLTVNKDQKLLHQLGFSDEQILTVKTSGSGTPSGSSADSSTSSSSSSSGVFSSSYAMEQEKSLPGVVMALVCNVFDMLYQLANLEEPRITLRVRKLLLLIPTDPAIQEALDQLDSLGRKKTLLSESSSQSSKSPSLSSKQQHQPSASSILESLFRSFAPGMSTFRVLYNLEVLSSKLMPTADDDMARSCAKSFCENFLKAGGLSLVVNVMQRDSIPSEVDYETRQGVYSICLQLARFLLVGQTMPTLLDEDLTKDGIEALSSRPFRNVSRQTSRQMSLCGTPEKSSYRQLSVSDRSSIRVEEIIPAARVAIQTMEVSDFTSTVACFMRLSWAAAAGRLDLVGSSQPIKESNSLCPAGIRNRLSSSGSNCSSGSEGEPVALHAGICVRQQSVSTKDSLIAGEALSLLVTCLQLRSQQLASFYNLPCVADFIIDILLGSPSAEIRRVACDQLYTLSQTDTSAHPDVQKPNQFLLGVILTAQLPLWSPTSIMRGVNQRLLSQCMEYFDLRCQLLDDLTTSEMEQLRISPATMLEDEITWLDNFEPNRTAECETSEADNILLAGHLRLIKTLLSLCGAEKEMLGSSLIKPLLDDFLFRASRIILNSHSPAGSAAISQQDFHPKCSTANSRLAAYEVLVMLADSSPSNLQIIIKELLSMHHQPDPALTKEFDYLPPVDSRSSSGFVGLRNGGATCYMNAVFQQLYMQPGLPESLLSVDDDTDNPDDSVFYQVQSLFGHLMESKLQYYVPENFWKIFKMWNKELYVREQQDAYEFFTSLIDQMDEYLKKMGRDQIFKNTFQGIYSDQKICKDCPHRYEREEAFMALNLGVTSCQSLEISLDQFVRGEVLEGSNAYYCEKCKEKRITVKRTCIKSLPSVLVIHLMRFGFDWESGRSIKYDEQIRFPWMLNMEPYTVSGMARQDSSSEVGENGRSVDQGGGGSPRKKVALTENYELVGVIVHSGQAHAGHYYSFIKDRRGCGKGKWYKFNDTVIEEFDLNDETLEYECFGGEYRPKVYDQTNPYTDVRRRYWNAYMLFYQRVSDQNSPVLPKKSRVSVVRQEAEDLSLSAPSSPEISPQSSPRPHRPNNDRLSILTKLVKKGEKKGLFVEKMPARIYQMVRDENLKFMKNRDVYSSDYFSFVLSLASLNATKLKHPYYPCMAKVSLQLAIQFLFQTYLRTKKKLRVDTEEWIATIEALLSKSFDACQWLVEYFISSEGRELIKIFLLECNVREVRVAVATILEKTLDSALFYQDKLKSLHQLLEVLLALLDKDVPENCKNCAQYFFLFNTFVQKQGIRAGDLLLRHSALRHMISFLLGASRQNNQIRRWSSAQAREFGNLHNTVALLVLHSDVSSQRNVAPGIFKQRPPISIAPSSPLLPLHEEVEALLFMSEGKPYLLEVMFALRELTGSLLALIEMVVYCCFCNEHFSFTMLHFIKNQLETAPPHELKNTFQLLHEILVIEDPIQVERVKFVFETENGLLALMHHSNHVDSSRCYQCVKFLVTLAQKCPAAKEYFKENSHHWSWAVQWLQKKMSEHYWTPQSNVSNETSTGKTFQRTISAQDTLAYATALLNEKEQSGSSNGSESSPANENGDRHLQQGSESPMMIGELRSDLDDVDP
Procedure, shortened: as §1

USP25 = target: T3, USP25 (UniProt Q9UHP3)
T3 sequence (whole entry): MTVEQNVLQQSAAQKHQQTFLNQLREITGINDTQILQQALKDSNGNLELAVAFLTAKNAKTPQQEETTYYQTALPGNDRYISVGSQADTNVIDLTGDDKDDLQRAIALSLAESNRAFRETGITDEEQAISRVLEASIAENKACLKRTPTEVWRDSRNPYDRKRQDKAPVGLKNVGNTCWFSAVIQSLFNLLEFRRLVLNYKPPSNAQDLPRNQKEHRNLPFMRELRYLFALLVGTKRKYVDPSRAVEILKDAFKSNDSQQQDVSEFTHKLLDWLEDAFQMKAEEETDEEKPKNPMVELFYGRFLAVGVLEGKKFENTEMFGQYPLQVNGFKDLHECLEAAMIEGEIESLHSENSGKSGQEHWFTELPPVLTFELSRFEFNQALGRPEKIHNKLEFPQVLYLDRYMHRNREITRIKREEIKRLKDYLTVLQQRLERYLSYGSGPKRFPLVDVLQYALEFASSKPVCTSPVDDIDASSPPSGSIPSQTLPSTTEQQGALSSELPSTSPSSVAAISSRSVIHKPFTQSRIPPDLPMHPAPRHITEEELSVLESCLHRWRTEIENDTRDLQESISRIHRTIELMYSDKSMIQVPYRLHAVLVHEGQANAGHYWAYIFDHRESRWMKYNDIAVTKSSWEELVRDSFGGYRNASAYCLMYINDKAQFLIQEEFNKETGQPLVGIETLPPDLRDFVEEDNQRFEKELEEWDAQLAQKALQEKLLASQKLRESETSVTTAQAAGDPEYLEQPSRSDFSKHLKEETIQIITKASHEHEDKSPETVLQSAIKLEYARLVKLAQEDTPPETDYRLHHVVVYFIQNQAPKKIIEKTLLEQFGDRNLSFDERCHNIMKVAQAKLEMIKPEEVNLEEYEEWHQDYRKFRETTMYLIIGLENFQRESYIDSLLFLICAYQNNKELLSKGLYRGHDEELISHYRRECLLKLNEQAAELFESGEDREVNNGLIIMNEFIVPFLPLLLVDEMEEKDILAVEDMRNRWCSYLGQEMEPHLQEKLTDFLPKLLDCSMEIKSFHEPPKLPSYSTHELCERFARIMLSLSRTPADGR
Procedure, shortened: as §1

USP28 = target: T4, USP28 (UniProt Q96RU2)
T4 sequence (whole entry): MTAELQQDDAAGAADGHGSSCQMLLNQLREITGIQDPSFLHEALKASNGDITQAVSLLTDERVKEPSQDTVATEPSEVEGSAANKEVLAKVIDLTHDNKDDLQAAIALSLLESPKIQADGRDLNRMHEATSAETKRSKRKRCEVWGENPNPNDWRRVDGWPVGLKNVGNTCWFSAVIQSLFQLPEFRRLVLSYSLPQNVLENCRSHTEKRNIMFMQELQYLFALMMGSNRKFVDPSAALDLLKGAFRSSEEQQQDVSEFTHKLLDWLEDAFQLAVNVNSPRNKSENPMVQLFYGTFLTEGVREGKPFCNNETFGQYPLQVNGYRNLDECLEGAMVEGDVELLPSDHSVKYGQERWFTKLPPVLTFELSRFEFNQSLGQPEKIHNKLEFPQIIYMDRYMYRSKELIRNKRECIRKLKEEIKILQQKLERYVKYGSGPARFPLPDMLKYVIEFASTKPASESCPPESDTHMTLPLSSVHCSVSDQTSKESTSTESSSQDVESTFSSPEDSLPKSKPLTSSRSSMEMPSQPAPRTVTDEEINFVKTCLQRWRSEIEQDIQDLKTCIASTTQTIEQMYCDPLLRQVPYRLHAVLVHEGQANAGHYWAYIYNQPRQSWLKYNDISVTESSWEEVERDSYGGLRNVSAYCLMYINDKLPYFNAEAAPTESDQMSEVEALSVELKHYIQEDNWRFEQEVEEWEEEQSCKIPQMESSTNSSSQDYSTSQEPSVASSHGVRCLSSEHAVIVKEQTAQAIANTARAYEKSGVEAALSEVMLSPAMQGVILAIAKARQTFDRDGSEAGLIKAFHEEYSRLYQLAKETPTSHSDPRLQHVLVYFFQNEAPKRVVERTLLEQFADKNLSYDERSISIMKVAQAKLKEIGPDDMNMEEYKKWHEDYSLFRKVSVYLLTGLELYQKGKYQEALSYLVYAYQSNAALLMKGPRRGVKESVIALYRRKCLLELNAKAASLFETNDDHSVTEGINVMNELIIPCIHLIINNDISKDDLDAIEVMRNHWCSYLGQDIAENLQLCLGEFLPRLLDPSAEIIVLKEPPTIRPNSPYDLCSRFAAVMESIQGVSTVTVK
Procedure, shortened: as §1

Measured: log2 ratio of Biotin-Ahx-Ub-VS probe labelling

Cc1cc(CC(C)NC(=O)CCl)n[nH]1 (stereo not given)
inactive: USP19 -0.257 | USP22 0.128 | USP24 -0.17 | USP25 -0.198 | USP28 -0.332
